Source: PubChem BioAssay

Test: small-molecule microarray binders of probe aShh, primary screen, biochemical, biotinylated probe, 635/667 nm fluorescence (AID 1114);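 further: probe is biotin-labelled aShh protein from a stem cell growth factor screen; measures binding of labelled protein to compounds printed on the slide; score merges feature fluorescence at 667 nm with signal-to-noise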
Conditions: higher = more signal

Q: Which composite z-score does the source give for `COCCCNC(=O)[C@@]1(Sc2ccc(C)cc2)CC(=O)N(C2CCCCC2)[C@@H]1c1ccc(CO)cc1I` here?
A: -0.0362

Q: For `[N-]=[N+]=NCc1ccccc1C[C@]1(C(=O)O)COC(c2ccc(OCCCO)cc2)=N1`, which composite z-score is on record?
A: -0.341

Q: For `COC(=O)[C@@]1(Cc2ccc(OC)cc2)[C@H]2c3cc(C(=O)N(C)C)n(Cc4ccsc4Br)c3C[C@H]2CN1C(=O)c1ccccc1`, which composite z-score is on record?
A: 0.696

Q: Which composite z-score does the source give for `CCCCC(=C=CC[C@@H](O)c1ccc(OCCO)cc1)C[C@@H](O)c1ccccn1` here?
A: 0.0611

Q: For `O=C1NC(=O)C2C1C=CC(C(O)c1cccc(O)c1)N2Nc1ccc(Cl)cc1Cl` (stereo not given), which composite z-score is on record?
A: -0.212

Q: Which composite z-score does the source give for `[N-]=[N+]=NCc1ccccc1C[C@]1(C(=O)NCc2ccccc2)N=C(c2ccc(OCCCO)cc2)O[C@H]1c1ccccc1CN=[N+]=[N-]` here?
A: 0.338

Q: Which composite z-score does the source give for `O=C1O[C@H](c2ccccc2)[C@H](c2ccccc2)N2[C@H]1[C@@H](C(=O)N1CCN(c3ncccn3)CC1)[C@]1(C(=O)Nc3ccccc31)[C@H]2c1ccc(O)cc1` here?
A: -0.119

Q: For `COC(=O)[C@@]1(Cc2ccc(F)cc2)[C@H]2c3cc(C(=O)N4CCCC4)n(CCO)c3C[C@H]2CN1C(=O)c1ccccc1`, which composite z-score is on record?
A: 0.381

Q: Which composite z-score does the source give for `O=C1NC(=O)C2C1C=CC(C(O)c1ccc(F)cc1)N2Nc1ccccn1` (stereo not given) here?
A: 0.0684

Q: With `CC[C@H](C)C(=O)O[C@H]1CC[C@]2(C)C3=C(CCC2C1(C)C)[C@]1(C)CC[C@H]([C@H](C)CCCC(C)C)[C@@]1(C)CC3` (stereo not given in full) as the molecule, how does the composite z-score read?
A: -0.0769

Q: For `CCCC[C@H]1OB(O)C[C@H]2C1=C(COC)C[C@H]1C(=O)C=CC(=O)[C@H]12`, which composite z-score is on record?
A: 0.0062

Q: Which composite z-score does the source give for `CCCCCCCCCCC(O)C1C=CC2C(=O)N(C)C(=O)C2N1N1CCCCC1` (stereo not given) here?
A: 0.0278

Q: Which composite z-score does the source give for `C=CC[C@]1(C(=O)NCCCOC)N=C(c2ccc(OCCCO)cc2)O[C@H]1c1ccccc1` here?
A: -0.0626

Q: With `CC1CC/C=C\[C@H]2OC34C=CCN(c5ccc(Cl)cc5)C(=O)[C@H]3N(CCCO)C(=O)[C@]4(C)C2C(=O)O1` (stereo not given in full) as the molecule, how does the composite z-score read?
A: -0.0553

Q: With `C=C(CC1([C@@H](NP(=O)(c2ccccc2)c2ccccc2)[C@H]2C[C@@H]2CCN(C(=O)OCC)S(=O)(=O)c2ccc(C)cc2)CC1)c1ccccc1` as the molecule, how does the composite z-score read?
A: 0.935

Q: With `COCC1=C([C@H](O)CCc2ccccc2)[C@H](CO)n2c(=O)n(-c3ccccc3)c(=O)n2C1` as the molecule, how does the composite z-score read?
A: -0.0553

Q: For `COC(=O)c1ccc([C@H](NC(=O)c2ccccc2)[C@]2(C)C[C@H]2C2CCCCC2)cc1`, which composite z-score is on record?
A: 0.315

Q: Which composite z-score does the source give for `COCCOC(=O)N1C(=O)[C@@]2(c3cc(C#CC4=CCCCC4)ccc31)[C@H](c1ccccc1OCCO)N1[C@H](c3ccccc3)[C@H](c3ccccc3)OC(=O)[C@H]1[C@@H]2C(N)=O` here?
A: -0.167

Q: Which composite z-score does the source give for `C=CCC(OC(C)=O)[C@@H]1[C@@H](N(Cc2cc3ccccc3o2)C(=O)Cc2ccc(OC)cc2)c2cc(OCCCO)ccc2N1C(=O)Cc1ccc2ccccc2c1` (stereo not given in full) here?
A: 0.0815

Q: Which composite z-score does the source give for `COc1ccc([Si](C)(C)[C@H]2[C@H](CCO)O[C@@]3(C(=O)N(Cc4ccccc4)c4ccc(N(C=O)c5ccccc5)cc43)[C@@H]2C)cc1` here?
A: -0.0769

Q: Which composite z-score does the source give for `CC(C)CNC(=O)[C@@H]1c2ccccc2C(=O)N(Cc2ccccc2Cl)[C@H]1c1ccc(CO)cc1` here?
A: -0.0813

Q: For `CCCCNC(=O)c1ccc(C#C[Si](C)(C)C)c(OC(C)=O)c1`, which composite z-score is on record?
A: 0.0952

Q: With `COc1cc2c(cc1O)C(c1ccc(CN3CCCC3)cc1)N(Cc1cccc(OC(F)(F)F)c1)CC2` (stereo not given) as the molecule, how does the composite z-score read?
A: -0.0522

Q: For `C=CCOC(=O)[C@H]1[C@@H]2C(=O)O[C@@H](c3ccccc3)[C@@H](c3ccccc3)N2[C@@H](c2ccc(OCCOC(=O)[C@H]3C[C@H]4C(=O)NCC(=O)N4[C@H]3c3ccc(O)cc3)cc2)[C@]12C(=O)Nc1ccc(I)cc12`, which composite z-score is on record?
A: -0.367

Q: For `NC(=O)N1C(=O)C2C(C1=O)C1C=C(CCCO)C2C(c2ccc(CN3CCCC3)cc2)N1Cc1cccc(OC(F)(F)F)c1` (stereo not given), which composite z-score is on record?
A: 0.296

Q: With `C=C(CCCC)C(=O)CC[C@H](OC(C)=O)c1ccccc1OCCO` as the molecule, how does the composite z-score read?
A: 0.0121

Q: For `C=CCC(OC(C)=O)[C@@H]1[C@@H](N(Cc2cccc3ccccc23)C(=O)c2ccc(-c3ccccc3)cc2)c2cc(OCCCO)ccc2N1C(=O)c1ccc2ccccc2n1` (stereo not given in full), which composite z-score is on record?
A: 0.158

Q: Which composite z-score does the source give for `COC(=O)[C@@]1(Cc2ccccc2)[C@@H]2[C@@H](CC(=O)[C@H]2CC(=O)C(=O)N(C)C)CN1C(=O)c1ccccc1` here?
A: -0.0322

Q: With `COCCOC(=O)N1C(=O)[C@@]2(c3cc(C#Cc4ccc(OC)cc4)ccc31)[C@H](C(=O)Nc1nc3ccccc3s1)[C@H]1C(=O)O[C@H](c3ccccc3)[C@H](c3ccccc3)N1[C@@H]2c1ccccc1OCCO` as the molecule, how does the composite z-score read?
A: -0.138

Q: For `CCc1cccc(NC(=O)O[C@H]2[C@H](OC(=O)Nc3ccc4c(c3)OCO4)[C@H](OC(=O)Nc3ccc4c(c3)OCO4)[C@@H](OC)O[C@@H]2CO)c1`, which composite z-score is on record?
A: 0.131

Q: Which composite z-score does the source give for `C=C(COC)/C(=C/C[C@H](OC(=O)c1ccncc1)c1cccc(OCCO)c1)c1cnc2ccccc2c1` here?
A: 0.235

Q: For `COCCn1c(C(=O)N2CCCC2)cc2c1C[C@H]1CN(C(=O)c3ccccc3)[C@@](Cc3ccccc3)(C(=O)OC)[C@@H]21`, which composite z-score is on record?
A: 1.3

Q: Which composite z-score does the source give for `O=C1C2C=CC(C(O)C(c3ccccc3)c3ccccc3)N(Nc3ccccc3)C2C(=O)N1c1ccccc1` (stereo not given) here?
A: 0.0068

Q: For `Cc1ccc(S(=O)(=O)N2[C@@H](c3ccccc3)C(C(=O)O)=CC[C@H]2c2ccc(C#N)cc2)cc1`, which composite z-score is on record?
A: 0.385

Q: For `C=CCC(OC(C)=O)[C@@H]1[C@@H](N(Cc2cc3ccccc3o2)C(=O)c2ccc(-c3ccccc3)cc2)c2cc(OCCCO)ccc2N1C(=O)c1ccc2ccccc2n1` (stereo not given in full), which composite z-score is on record?
A: -0.124
